# This excerpt belongs to a sample that is enriched for hits.
# IDE exosite FP: exo-site inhibitors of human insulin-degrading enzyme; z-score at 20 µM; AID 1259349; hit rate 6.3% among 17,000; purified IDE, FL-6b probe fluorescence polarization; hits give low values;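 active = z-score of -3 or lower, meaning strong loss of probe binding signal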;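 also: His-tagged human IDE residues 42-1019 made in E. coli with 30 nM FL-6b probe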
# * marks the source's active call; other numbers are inactive results; ! = a repeat was not active.
SMILES,IDE exosite FP
CCCNC(=O)N1CC(=O)N2[C@@H](CO)[C@H](c3ccc(C#Cc4cccc(F)c4)cc3)[C@@H]2C1,-9.19*
N#C[C@@H]1[C@@H](c2ccc(C3=CCCCC3)cc2)[C@@H](CO)N1C(=O)Cc1ccncc1,3.54
CN(C)CC(=O)N1[C@H](CO)[C@H](c2ccc(/C=C/c3ccccc3)cc2)[C@@H]1C#N,-1.46
O=S(=O)(Cc1ccccc1)N1CCCCN2[C@H](C1)[C@H](c1ccc(-c3ccccc3)cc1)[C@@H]2CO,2.83
O=C(c1ccncc1)N1CCCCN2[C@H](CO)[C@H](c3ccc(C#Cc4ccccn4)cc3)[C@@H]2C1,-0.328
O=C(C1CCOCC1)N1CC(=O)N2[C@H](C1)[C@@H](c1ccc(Br)cc1)[C@@H]2CO,1.91
COc1ccccc1CNC(=O)C[C@@H]1C[C@H]2c3cc(NC(=O)C4CCC4)ccc3O[C@H]2[C@H](CO)O1,-0.572
OC[C@H]1[C@H](c2ccc(C#CC3(O)CCCC3)cc2)[C@H]2CN(Cc3cncnc3)CCCCN21,0.535
O=C(c1ccncc1)N1CCCCN2[C@H](C1)[C@@H](c1ccc(C#Cc3ccccn3)cc1)[C@@H]2CO,0.835
Cc1ccccc1-c1ccc([C@H]2[C@@H](CO)N3CCCCN(S(C)(=O)=O)C[C@@H]23)cc1,-2.31
Cc1ccccc1-c1ccc(C2[C@H]3CNC[C@@H]2N3S(=O)(=O)c2cccc(F)c2)cc1 (some centres undefined),-3.39*!
COCC#Cc1ccc([C@H]2[C@H]3CN(C(=O)COC)CCCCN3[C@H]2CO)cc1,2.44
CO[C@@H]1CN(C)C(=O)c2cc(NC(=O)c3ccc(Oc4ccccc4)cc3)ccc2OC[C@H](C)NC[C@H]1C,-7.56*
COc1ccc(C#Cc2ccc([C@H]3[C@@H](CO)N4C(=O)CN(C(=O)c5ccncc5)C[C@@H]34)cc2)cc1,0.672
Cn1cnc(S(=O)(=O)N2CCCCN3[C@H](CO)[C@H](c4ccc(-c5ccccc5)cc4)[C@@H]3C2)c1,1.95
CC(C)C#Cc1ccc([C@H]2[C@H](CO)N3C(=O)CN(C(=O)Cc4cccnc4)C[C@@H]23)cc1,3.76
COCC(=O)N1[C@H](C#N)[C@H](c2ccc(C3=CCCCC3)cc2)[C@@H]1CO,2.48
COc1ccc(-c2ccc([C@H]3[C@@H](C#N)N(C(=O)C4CC4)[C@@H]3CO)cc2)cc1,0.402
CCC(=O)N1CC2(C1)[C@H](c1ccccc1)[C@H](CO)N2CC1CC1,1.49
COc1ccccc1-c1ccc([C@@H]2[C@@H](CO)N3CCCCN(C(=O)CN4CCOCC4)C[C@@H]23)cc1,-6.52*
COC(=O)[C@H]1[C@H](CO)[C@H]2Cn3c(ccc(-c4cncnc4)c3=O)[C@H]2N1CCC(F)(F)F,-0.249
COc1ccc2c3c(n(C)c2c1)[C@@H](CO)N(C)CC31CCN(C(=O)c2cccnc2)CC1,0.137
C/C=C/c1ccc(C2[C@H]3CNC[C@@H]2N3C(=O)Nc2ccc3c(c2)OCO3)cc1 (some centres undefined),-0.413
CCS(=O)(=O)N1CCCCN2[C@H](C1)[C@H](c1ccc(-c3ccccc3C)cc1)[C@@H]2CO,-0.649
CN(C)CC(=O)N1[C@H](C#N)[C@@H](c2ccc(/C=C/c3ccccc3)cc2)[C@H]1CO,-5.4*
SMILES,IDE exosite FP
O=C(C1CC1)N1CC(=O)N2[C@H](C1)[C@@H](c1ccc(C#Cc3cccc(F)c3)cc1)[C@@H]2CO,-2.86
CN(C)CC(=O)N1CCCCN2[C@H](CO)[C@H](c3ccc(-c4ccccc4)cc3)[C@@H]2C1,2.34
C[C@H](O)C#Cc1ccc([C@H]2[C@@H](CO)N3CCCCN(C(=O)c4ccc5c(c4)OCO5)C[C@H]23)cc1,-0.0839
COc1ccc2c3c([nH]c2c1)[C@H](CO)N(S(C)(=O)=O)CC31CCN(C(=O)Nc2ccccc2)CC1,0.708
COc1ccc2c3c([nH]c2c1)[C@H](CO)N(C)CC31CCN(C(=O)c2ccccc2F)CC1,0.932
CCC(=O)N1[C@H](C#N)[C@H](c2ccccc2-c2cccc(C)c2)[C@@H]1CO,0.861
CCC(=O)N1CCCCN2[C@H](CO)[C@H](c3ccc(C#Cc4ccccc4F)cc3)[C@@H]2C1,-5.86*
COCC#Cc1ccc([C@H]2[C@H](CO)N3CCCCN(C(=O)COC)C[C@@H]23)cc1,3.55
C[C@H](CO)N1C[C@H](C)[C@@H](CN(C)Cc2ccc(C(=O)O)cc2)OCCCC[C@H](C)Oc2ccc(N(C)C)cc2C1=O,-0.515
COc1ccc(C#Cc2ccc([C@@H]3[C@H]4CN(S(=O)(=O)c5ccccc5)CCCCN4[C@H]3CO)cc2)cc1,-0.32
COc1ccc([C@@H]2C/C=C\C[C@H](c3ccc4c(c3)OCO4)NC(=O)CCC(=O)N2)c(OC)c1,0.957
O=S(=O)(c1ccccc1)N1CCCCN2[C@H](C1)[C@H](c1ccc(-c3cncnc3)cc1)[C@@H]2CO,4.66
O=C(NCC[C@H]1CC[C@@H](NS(=O)(=O)c2ccc(F)cc2)[C@@H](CO)O1)c1ccc2c(c1)OCO2,1.2
OC[C@H]1[C@@H](c2ccc(C#Cc3cccnc3)cc2)[C@@H]2CN(Cc3ccccc3F)CCCCN12,0.109
CCC(=O)N1CCCCN2[C@H](CO)[C@@H](c3ccc(C#Cc4ccccc4F)cc3)[C@H]2C1,1.77
CN(C)C(=O)c1cccc(-c2ccc([C@@H]3[C@H]4CN(C(=O)CC5CC5)CC(=O)N4[C@H]3CO)cc2)c1,3.25
CCCC#Cc1ccc([C@@H]2[C@@H](CO)N3CCCCN(S(C)(=O)=O)C[C@@H]23)cc1,3.74
Cc1cccc(-c2ccc([C@H]3[C@H]4CN(Cc5ccncc5)CCCCN4[C@H]3CO)cc2)c1,-5.02*
COc1cccc(C#Cc2ccc([C@H]3[C@@H](CO)N4C(=O)CN(C(=O)c5ccncc5)C[C@@H]34)cc2)c1,-7.29*
Cc1cccc(-c2ccc([C@H]3[C@H]4CN(C(=O)c5ccncc5)CCCCN4[C@H]3CO)cc2)c1,-3.05*
COc1ccc(-c2ccc([C@H]3[C@@H](C#N)N[C@@H]3CO)cc2)cc1,3.12
Cn1cnc(S(=O)(=O)N2CCCCN3[C@@H](CO)[C@H](c4ccc(-c5cccc(F)c5)cc4)[C@@H]3C2)c1,2.07
COc1ccccc1C#Cc1ccc([C@H]2[C@H]3CN(S(C)(=O)=O)CCCCN3[C@H]2CO)cc1,-9.83*
O=C(c1ccccc1F)N1CC(=O)N2[C@H](CO)[C@@H](c3ccc(C#Cc4ccc(F)cc4)cc3)[C@@H]2C1,1.44
Cc1ccccc1-c1ccc([C@@H]2[C@@H](CO)N3CCCCN(C(=O)Nc4cccc(F)c4)C[C@@H]23)cc1,-1.53
SMILES,IDE exosite FP
CN(C)CC(=O)N1[C@H](CO)[C@H](c2ccccc2-c2cccc(C(=O)N(C)C)c2)[C@@H]1C#N,1.26
O=C(C[C@H]1C=C[C@H](NC(=O)Cc2cccnc2)[C@@H](CO)O1)NCc1ccc2c(c1)OCO2,-0.524
O=C(Cc1cccnc1)N1CC(=O)N2[C@H](CO)[C@H](c3ccc(C#CC4CCCCC4)cc3)[C@H]2C1,-1.47
CN(C)C(=O)c1ccc(-c2ccc([C@@H]3[C@@H](CO)N(S(C)(=O)=O)[C@H]3C#N)cc2)cc1,-0.0696
O=C(C[C@H]1CC[C@@H]2[C@H](COC[C@H](O)CN2C(=O)c2ccccc2F)O1)NCc1ccc(Cl)c(Cl)c1,0.155
COc1cccc(-c2ccc([C@@H]3[C@H]4CN(S(=O)(=O)c5cccs5)CCCCN4[C@H]3CO)cc2)c1,4.17
